{
  "source": "PubChem BioAssay AID1345085",
  "about": "(National Center for Advancing Translational Sciences (NCATS), 2018)",
  "note": "Results filed as inconclusive are left out. Unmarked numbers belong to inactive results. Active and inactive are the calls of the source. The call rests on the fitted dose curve; in most records, active means well fitted cell-killing curve with a large enough effect; inconclusive means small, poorly fitted or top-dose-only effect, or effect the other way; inactive means no such curve, though single readings can be large or run the other way. On the % scale 0 is the no-effect control and ±100 the full control effect; potency means the concentration at half of the fitted maximal effect.",
  "data": [
    {"system": "SKOV3", "assay": "Confirmatory qHTS for gynecologic anti-cancer compounds from libraries of approved drugs and bioactive compounds; further: nearly all actives have a fitted effect of over 55% in size", "details": "gynecologic cancer cell panel viability, ATPlite luminescence, 48 h; series mostly up to 57.6 µM; activity change, negative = viability loss: at the top concentration", "outline": "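ATPlite luminescence read-out of cell viability; IC50 from 11-point 1:3 titrations, 57.5 uM to 0.977 nM, 48 h compound exposure at 37 C, 5% CO2. Cells seeded at 1,000/well 16 h before dosing.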", "values": [
      {"smiles": "Cc1cc(Nc2nc(N[C@@H](C)c3ccc(F)cc3)c(C#N)cc2F)n[nH]1", "Potency": "7.69 µM (active)"},
      {"smiles": "CCN1CCN(Cc2ccc(Nc3ncc(F)c(-c4cc(F)c5nc(C)n(C(C)C)c5c4)n3)nc2)CC1", "activity change, negative = viability loss": "34.5%"},
      {"smiles": "CCC1C(=O)N(C)c2cnc(Nc3ccc(C(=O)NC4CCN(C)CC4)cc3OC)nc2N1C1CCCC1", "note": "(centres undefined)", "Potency": "0.109 µM (active)"},
      {"smiles": "CCN(CC)CCCC(C)Nc1ccnc2cc(Cl)ccc12", "note": "(centres undefined)", "activity change, negative = viability loss": "7.6% [at 19.5 µM]"},
      {"smiles": "C[C@]12CCC(=O)C=C1CC[C@@H]1[C@@H]2[C@@H](O)C[C@@]2(C)[C@H]1CC[C@]2(O)C(=O)CO", "activity change, negative = viability loss": "-15.7%"},
      {"smiles": "Cc1cc(SCc2sc(-c3ccc(C(F)(F)F)cc3)nc2C)ccc1OCC(=O)O", "activity change, negative = viability loss": "-4.3%"},
      {"smiles": "C[C@]12CCC(=O)C=C1[C@@H]1C[C@@H]1[C@H]1[C@@H]3[C@@H]4C[C@@H]4[C@@]4(CCC(=O)O4)[C@@]3(C)CC[C@@H]12", "activity change, negative = viability loss": "0.284%"},
      {"smiles": "NC(=O)Nc1cc(-c2cccc(F)c2)sc1C(=O)NC1CCCNC1", "note": "(centres undefined)", "Potency": "5.44 µM (active)"},
      {"smiles": "CCCc1nn(C)c2c(=O)[nH]c(-c3cc(S(=O)(=O)N4CCN(C)CC4)ccc3OCC)nc12", "activity change, negative = viability loss": "-2.11%"},
      {"smiles": "CCOc1ccc(Nc2nc(-c3c(C)nc4ccccn34)cs2)cc1", "activity change, negative = viability loss": "-19.2%"},
      {"smiles": "O=c1[nH]c(=O)n([C@H]2C[C@H](O)[C@@H](CO)O2)cc1F", "activity change, negative = viability loss": "-5.81%"},
      {"smiles": "COc1cc(Nc2ncc(F)c(Nc3ccc4c(n3)N(COP(=O)(O)O)C(=O)C(C)(C)O4)n2)cc(OC)c1OC", "Potency": "5.44 µM (active)"},
      {"smiles": "Cc1ccc(NC(=O)c2ccc(CN3CCN(C)CC3)cc2)cc1Nc1nccc(-c2cccnc2)n1", "activity change, negative = viability loss": "-17.9%"},
      {"smiles": "CN(C)CC/C=C1\\c2ccccc2COc2ccccc21", "activity change, negative = viability loss": "7.32%"}
    ]}
  ]
}
